SMILES strings stand for the structures. Calls of active or inactive are those of the source.

A short description of experiment [1]: optical density shifts of acrAB sulA E. coli – strain DRC41, OD650, 48 h, E. coli filamentation inducer project, primary screen (AID 1152).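 Note: E. coli MC1000 strain DRC41 lacking acrAB efflux pump and sulA.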 The settings on record: higher = more signal, called active from +8 up or from −8 down.
Experiment [2] in a line: probe aLefty1 binding on compound microarray – biochemical, small-molecule microarray, 635/667 nm fluorescence, primary screen (AID 1153).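 Note: score merges spot fluorescence with signal-to-noise ratio from the scanned slide images.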 The settings on record: higher = more signal.
The nature of experiment [3]: plasmodial surface anion channel blockers, osmotic lysis – cell-based, P. falciparum Indochina, OD700, 1 h, primary screen (AID 1154). The settings on record: P. falciparum Indochina infected RBC osmotic lysis, higher = more signal, called active from +8 up or from −8 down.
Experiment [4] can be described thus: plasmodial surface anion channel blockers, osmotic lysis – cell-based, P. falciparum Indochina, OD700, 2 h, primary screen (AID 1155).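 Note: lysis reports solute entry through the parasite surface anion channel PSAC.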 Conditions: P. falciparum Indochina infected erythrocytes, higher = more signal, called active from +8 up or from −8 down.
Experiment [5] can be described thus: changes in parasitized red cell lysis, either direction – P. falciparum Indochina, OD700, 3 h, PSAC antagonist project, primary screen (AID 1156). The settings on record: P. falciparum-infected erythrocytes, osmotic lysis, higher = more signal, called active from +8 up or from −8 down.
Experiment [6] in a line: plasmodial surface anion channel blockers, osmotic lysis – cell-based, P. falciparum Indochina, OD700, 18 h, primary screen (AID 1157). Conditions: P. falciparum Indochina infected erythrocytes, osmotic lysis OD700, 18 h; higher = more signal, called active from +8 up or from −8 down.
Experiment [7] is described as follows: S6 kinase pathway phospho-S6 level changes – cell-based, A549, cytoblot, luminescence, serum-stimulated, primary screen (AID 1158).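 Note: serum-stimulated A549 lung adenocarcinoma cells; signal is phosphorylated S6 detected by cytoblot immunostaining with HRP secondary.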 The settings on record: 5 h, higher = more signal.
Experiment [8] concerns the target NADPH oxidase 2 (Homo sapiens) (UniProt P04839). The experiment is described as follows: compounds shifting NOX2 Amplex Red fluorescence – cell-based, HEK293-NOX2, PMA-stimulated, NOX inhibitor project, primary screen (AID 1159). Note: test concentration not given here. Conditions: 45 min, higher = more signal, called active from +8 up or from −8 down.
The target in experiment [9] is NADPH oxidase 4 (Homo sapiens) (UniProt Q9NPH5). In words: compounds shifting NOX4 Amplex Red fluorescence – cell-based, HEK293-NOX4, tetracycline-induced, NOX inhibitor project, primary screen (AID 1160). Conditions: HEK293-NOX4, Amplex Red H2O2 fluorescence, 45 min; higher = more signal, called active from +8 up or from −8 down.
Experiment [10] has as its target NADPH oxidase 5 (Homo sapiens) (UniProt Q96PH1). In words: compounds shifting NOX5 Amplex Red fluorescence – cell-based, HEK293-NOX5, NOX inhibitor project, primary screen (AID 1161). Conditions: HEK293-NOX5, ionomycin, 45 min, higher = more signal.
The nature of experiment [11]: compound effects on lung adenocarcinoma cell viability – A549, calcein-AM fluorescence, 48 h, basal, profiling panel (AID 1162). Note: test concentration not given here. Conditions: higher = more signal.
Experiment [12] in a line: compound effects on differentiated 3T3-L1 adipocyte viability – cell-based, 3T3-L1 adipocytes, calcein-AM fluorescence, 48 h, basal, profiling panel (AID 1163). Note: test concentration not given here. The settings on record: 3T3-L1 adipocytes viability, higher = more signal.
Experiment [13] can be described thus: compound effects on hepatocellular carcinoma cell viability – HepG2, calcein-AM fluorescence, 48 h, basal, profiling panel (AID 1164). Note: test concentration not given here. The settings on record: higher = more signal.
Experiment [14] can be described thus: compound effects on multiple myeloma cell viability – MM1S, calcein-AM fluorescence, 48 h, basal, profiling panel (AID 1165). Note: test concentration not given here. Conditions: higher = more signal.
The nature of experiment [15]: calcein-AM signal in unstimulated myeloma cells – cell-based, calcein-AM fluorescence, 48 h, PK04 Diversity Set, profiling panel (AID 1166).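 Note: cells grown under basal conditions without added stimulus; test concentration not given here.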 The settings on record: RPMI8226 myeloma viability, higher = more signal.
The nature of experiment [16]: JC-1 mitochondrial signal, unstimulated HepG2 cells – cell-based, JC-1 fluorescence, 24 h, 100 nL compound, profiling panel (AID 1167). Note: test concentration not given here. The settings on record: HepG2 mitochondrial potential, higher = more signal.
Experiment [17] in a line: JC-1 mitochondrial signal, unstimulated adipocytes – cell-based, JC-1 fluorescence, 3T3-L1 adipocytes, 24 h, 100 nL compound, profiling panel (AID 1168). Note: test concentration not given here. The settings on record: JC-1 mitochondrial fluorescence, higher = more signal, called active from +8 up or from −8 down.
Experiment [18] is described as follows: JC-1 mitochondrial signal, unstimulated myeloma cells – cell-based, JC-1 fluorescence, RPMI8226, 24 h, 100 nL compound, profiling panel (AID 1169). Note: test concentration not given here. Conditions: JC-1 mitochondrial potential fluorescence, higher = more signal.
Experiment [19] in a line: JC-1 mitochondrial signal, unstimulated MM1S myeloma – cell-based, JC-1 fluorescence, 24 h, 100 nL compound, profiling panel (AID 1170). Note: test concentration not given here. Conditions: MM1S mitochondrial potential, higher = more signal.
The nature of experiment [20]: resazurin metabolic signal in A549 cells – cell-based, resazurin fluorescence, 24 h, PK04 Diversity Set, profiling panel (AID 1171). Note: test concentration not given here. The settings on record: A549 viability, higher = more signal, called active from +8 up or from −8 down.

Sequence of NADPH oxidase 5 (Homo sapiens) (Q96PH1 whole entry, looked up): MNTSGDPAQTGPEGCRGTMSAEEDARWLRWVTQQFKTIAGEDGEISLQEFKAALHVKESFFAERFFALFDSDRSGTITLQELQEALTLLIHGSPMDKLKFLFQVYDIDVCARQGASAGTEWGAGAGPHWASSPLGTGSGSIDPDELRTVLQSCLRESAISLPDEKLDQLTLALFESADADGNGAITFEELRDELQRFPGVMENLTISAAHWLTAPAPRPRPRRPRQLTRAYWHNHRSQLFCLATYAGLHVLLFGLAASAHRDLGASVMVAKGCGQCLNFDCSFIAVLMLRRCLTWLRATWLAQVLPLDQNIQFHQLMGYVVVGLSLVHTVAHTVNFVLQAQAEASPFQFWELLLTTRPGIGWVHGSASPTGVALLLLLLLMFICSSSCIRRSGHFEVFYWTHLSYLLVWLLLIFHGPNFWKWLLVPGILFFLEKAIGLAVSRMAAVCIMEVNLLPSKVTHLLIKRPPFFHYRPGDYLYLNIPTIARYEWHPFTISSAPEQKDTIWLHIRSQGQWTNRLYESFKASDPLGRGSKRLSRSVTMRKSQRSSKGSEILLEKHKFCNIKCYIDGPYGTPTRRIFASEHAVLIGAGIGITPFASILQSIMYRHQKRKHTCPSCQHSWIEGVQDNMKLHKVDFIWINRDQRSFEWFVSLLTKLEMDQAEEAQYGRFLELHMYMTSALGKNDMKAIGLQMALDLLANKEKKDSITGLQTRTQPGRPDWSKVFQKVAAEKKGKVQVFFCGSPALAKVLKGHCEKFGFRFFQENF
Sequence of NADPH oxidase 2 (Homo sapiens) (P04839 whole entry, looked up): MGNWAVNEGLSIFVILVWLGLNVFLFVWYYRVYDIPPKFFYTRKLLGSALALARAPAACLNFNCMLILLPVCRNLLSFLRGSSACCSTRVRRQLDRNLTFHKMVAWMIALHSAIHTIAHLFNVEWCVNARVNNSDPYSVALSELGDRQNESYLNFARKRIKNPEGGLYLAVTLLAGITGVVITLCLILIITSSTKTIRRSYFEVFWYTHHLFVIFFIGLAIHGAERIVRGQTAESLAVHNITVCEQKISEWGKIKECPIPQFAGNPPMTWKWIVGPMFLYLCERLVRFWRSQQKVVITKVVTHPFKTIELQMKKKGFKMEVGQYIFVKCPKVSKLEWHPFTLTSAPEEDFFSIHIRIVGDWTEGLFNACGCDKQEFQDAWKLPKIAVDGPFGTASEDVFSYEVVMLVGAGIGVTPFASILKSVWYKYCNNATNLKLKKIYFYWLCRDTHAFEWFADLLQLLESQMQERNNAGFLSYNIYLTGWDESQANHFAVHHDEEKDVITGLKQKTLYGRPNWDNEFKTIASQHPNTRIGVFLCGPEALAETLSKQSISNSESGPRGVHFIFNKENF
Sequence of NADPH oxidase 4 (Homo sapiens) (Q9NPH5 whole entry, looked up): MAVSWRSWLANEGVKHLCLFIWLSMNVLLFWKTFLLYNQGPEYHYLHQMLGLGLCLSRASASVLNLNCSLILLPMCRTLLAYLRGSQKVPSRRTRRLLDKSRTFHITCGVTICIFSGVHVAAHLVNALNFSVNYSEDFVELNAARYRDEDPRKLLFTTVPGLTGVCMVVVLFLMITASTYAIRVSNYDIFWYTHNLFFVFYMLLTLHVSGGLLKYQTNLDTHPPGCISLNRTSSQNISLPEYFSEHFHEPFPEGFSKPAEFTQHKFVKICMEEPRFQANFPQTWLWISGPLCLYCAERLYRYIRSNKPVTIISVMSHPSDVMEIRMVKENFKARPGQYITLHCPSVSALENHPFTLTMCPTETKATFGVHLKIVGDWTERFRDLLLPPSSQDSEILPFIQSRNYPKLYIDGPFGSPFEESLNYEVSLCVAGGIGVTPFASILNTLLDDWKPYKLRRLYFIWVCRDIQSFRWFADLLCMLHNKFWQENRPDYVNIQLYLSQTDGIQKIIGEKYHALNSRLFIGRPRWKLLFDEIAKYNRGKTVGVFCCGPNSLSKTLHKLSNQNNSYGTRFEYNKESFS

With `CCCC=C(CCC)[C@@H](NS(=O)(=O)CC12CCC(CC1=O)C2(C)C)c1ccc(C(=O)OC)cc1` (stereo not given in full), the z-score was -0.645 (inactive) in experiment [1]; -0.777 (inactive) in [3]; -0.825 (inactive) in [4]; -0.399 (inactive) in [5]; -1.81 (inactive) in experiment [6]; 0.922 in experiment [7]. The z-score in experiment [8] was 0.219 (inactive); in [9], 0.669 (inactive); in [10] it was 2.48; in experiment [11], -0.672; in experiment [12], -0.316; in experiment [13] it was -0.915. For the same compound, the z-score in experiment [14] is 0.295; in experiment [15] it was -1.06; in experiment [16], -2; in experiment [17], 0.273 (inactive); in [18], 0.7; in experiment [19], -1.46. Moreover, the z-score in experiment [20] was 0.252 (inactive). Besides, the composite z-score in experiment [2] was determined as 0.0345.
As for `C[C@@H]1NC(=O)[C@@H](Cc2ccccc2)NC(=O)[C@@]23C(=O)N[C@@H](Cc4ccccc4)C2[C@H](C)[C@@]2(C)O[C@H]2C3/C=C/C/C=C\CNC1=O` (stereo not given in full), the z-score in [1] is -1.02 (inactive); in experiment [3] it was 1.92 (inactive); in [4], 0.581 (inactive); in experiment [5], 0.638 (inactive); in experiment [6], 0.159 (inactive); in [7] it was -0.177. Further, the z-score in [8] was 0.722 (inactive); in experiment [9], -0.614 (inactive); in experiment [10], 0.523; in experiment [11], -0.312; in [12] it was 0.599; in experiment [13], -0.543. Further, the z-score in experiment [14] was 0.18; in [15] it was -0.377; in experiment [16], -1.36; in experiment [17], -0.308 (inactive); in experiment [18], -0.0163; in [19], 1.09. The z-score in experiment [20] is -0.879 (inactive). For the same compound, the composite z-score in [2] was -0.0046.
In the case of `CN(C)C(=O)[C@@]1(Cc2ccccc2)N=C(c2ccc(OCCCO)cc2)O[C@H]1c1ccccc1`, the z-score is 0.756 (inactive) in experiment [1]; 14.9 (active) in experiment [3]; 2.63 (inactive) in [4]; 1.4 (inactive) in [5]; 1.33 (inactive) in experiment [6]; -0.39 in experiment [7]. The z-score was -0.896 (inactive) in [8]; 0.068 (inactive) in [9]; -1.7 in [10]; -0.518 in experiment [11]; 0.208 in [12]; 0.64 in experiment [13]. The z-score was -0.918 in [14]; -3.24 in [15]; 0.285 in experiment [16]; 0.708 (inactive) in experiment [17]; -0.0484 in [18]; -0.303 in [19]. Moreover, in experiment [20], the z-score is 1.18 (inactive). Besides, the composite z-score in experiment [2] is -0.0171.
For the compound `NCCCCCNC(=O)[C@H]1C[C@H]2C(=O)N3CCC[C@H]3C(=O)N2[C@H]1c1cccc(OCCO)c1`, the z-score in [1] is -0.068 (inactive); in experiment [3], 3.03 (inactive); in [4] it was 0.598 (inactive); in experiment [5], 0.428 (inactive); in experiment [6], 0.301 (inactive); in [7] it was -0.413. Besides, the z-score in experiment [8] was 2.6 (inactive); in experiment [9], 0.413 (inactive); in experiment [10], 2.48; in experiment [11], -0.173; in experiment [12] it was 0.101; in experiment [13] it was -0.816. The z-score is -1.53 in experiment [14]; -0.881 in experiment [15]; 0.37 in [16]; 0.13 (inactive) in experiment [17]; 0.113 in [18]; -0.503 in [19]. Further, the z-score in experiment [20] was -0.845 (inactive). The compound also registered a composite z-score in [2] of 0.984.
Turning to `COCCCNC(=O)[C@@H]1c2ccccc2C(=O)N(C(C)C)[C@H]1c1ccc(CO)cc1`, the z-score in experiment [1] was -0.476 (inactive); in [3], 0.178 (inactive); in experiment [4], 0.211 (inactive); in experiment [5], -0.172 (inactive); in experiment [6], 0.206 (inactive); in experiment [7] it was 0.219. For the same compound, the z-score in experiment [8] is 0.161 (inactive); in experiment [9] it was -0.904 (inactive); in experiment [10] it was -0.51; in experiment [11], 0.0112; in experiment [12], 0.534; in [13], -0.244. Besides, the z-score is -0.288 in [14]; -0.0405 in [15]; -0.106 in experiment [16]; -0.409 (inactive) in experiment [17]; -0.0966 in [18]; 0.942 in experiment [19]. In [20], the z-score was 0.167 (inactive). The same compound returned a composite z-score in [2] of 0.142.
`O=C(Cc1ccccc1)[C@H]1C2C=CCCC(c3ccccc3)=C2CN1Cc1ccccc1` (stereo not given in full): the z-score is 2.46 (inactive) in experiment [1]; 0.567 (inactive) in [3]; 0.186 (inactive) in experiment [4]; 0.879 (inactive) in [5]; 0.06 (inactive) in experiment [6]; -0.0984 in experiment [7]. The z-score in experiment [8] is -0.534 (inactive); in [9] it was 0.773 (inactive); in experiment [10] it was 1.13; in experiment [11], 0.128; in [12] it was 0.169; in experiment [13], 0.436. For the same compound, the z-score in [14] is 0.743; in [15], 0.602; in [16] it was 0.655; in experiment [17], 0.122 (inactive); in experiment [18], -0.196; in [19], 0.584. In addition, in experiment [20], the z-score is 0.807 (inactive). This compound showed a composite z-score in experiment [2] of -0.151.
Turning to `CCCN1C(=O)[C@@]2(Cc3ccccc31)N=C(c1ccc(OCCCO)cc1)O[C@H]2c1ccccc1`, the z-score was -0.621 (inactive) in experiment [1]; 18.6 (active) in experiment [3]; 3.99 (inactive) in experiment [4]; 2.49 (inactive) in experiment [5]; 0.986 (inactive) in experiment [6]; -0.408 in experiment [7]. The z-score in experiment [8] was -0.135 (inactive); in experiment [9], -0.123 (inactive); in [10], -1.61; in experiment [11] it was -1.06; in [12] it was 0.526; in experiment [13], -1.1. The z-score in experiment [14] was -3.51; in [15] it was -4.16; in [16], -0.895; in experiment [17], 0.201 (inactive); in experiment [18] it was -1.16; in experiment [19], -0.502. Besides, in [20], the z-score was -1.11 (inactive). Moreover, the composite z-score in experiment [2] came to 0.396.
Regarding `CC[C@@H]1C=C(C(=O)O)[C@H](c2ccccc2)N1S(=O)(=O)c1ccc(C)cc1`, the z-score in [1] was -1.24 (inactive); in [3] it was 1 (inactive); in experiment [4] it was 0.72 (inactive); in experiment [5], -0.393 (inactive); in [6] it was 0.512 (inactive); in experiment [7], -0.265. The z-score was 0.848 (inactive) in experiment [8]; -0.114 (inactive) in experiment [9]; -0.978 in experiment [10]; -0.71 in [11]; -1.48 in [12]; -1.22 in [13]. Further, the z-score was -0.0502 in [14]; -0.674 in experiment [15]; -0.93 in experiment [16]; -0.703 (inactive) in experiment [17]; 0.77 in [18]; -0.76 in experiment [19]. The z-score in [20] is -0.687 (inactive). Moreover, in experiment [2], the composite z-score is -0.0984.
As to `CC#CCO[Si](C#Cc1ccccc1)(C(C)C)C(C)C`, the z-score in experiment [1] was -0.112 (inactive); in [3], 0.175 (inactive); in [4], -0.286 (inactive); in [5], -0.975 (inactive); in experiment [6], -0.4 (inactive); in experiment [7], -1.16. In addition, the z-score was -2.19 (inactive) in experiment [8]; -0.176 (inactive) in [9]; -0.624 in experiment [10]; -0.511 in experiment [11]; -0.458 in [12]; -0.175 in experiment [13]. For the same compound, the z-score in [14] is -0.806; in [15], -1.83; in experiment [16], -1.51; in experiment [17], -0.628 (inactive); in experiment [18] it was -0.845; in experiment [19] it was -1.3. The z-score in experiment [20] was -0.537 (inactive). In experiment [2], this compound registered a composite z-score of -0.193.

(Values after PubChem BioAssay.)
